# Where “and” joins values, the source holds several entries; their conditions need not be identical. Equal values may be shown once. Calls of active or inactive are those of the source. The calls were made as follows: active = hit-call score of the fitted dose curve at least 0.9, where 1 is the maximum; inactive = score below 0.9.
# Read-out: Monocyte Chemoattractant Protein-1 (MCP1), CCL2 (gene 6347)
# Test: BSK_3C_MCP1: BioMAP Diversity Plus: 3C Assay for Monocyte Chemoattractant Protein-1 (MCP1) Biomarker Activity (AID 2283017)
# Settings: primary human endothelial cells (HUVEC); actives raise or lower the signal
# Description: BSK_3C is a cell-based, multiplexed-readout assay that uses umbilical vein endothelium, a human vascular primary cell, with measurements taken at 24 hours after chemical dosing in a 96-well plate.BSK_3C_MCP1 is an assay component measured in the BSK_3C assay. It measures MCP-1 antibody related to regulation of gene expression using ELISA technology.Data from the assay component BSK_3C_MCP1 was analyzed into 1 assay endpoint. This assay endpoint, BSK_3C_MCP1, was analyzed with bidirectional fitting relative to DMSO as the negative control and baseline of activity. Using a type of binding reporter, gain or loss-of-signal activity can be used to understand changes in the signaling as they relate to the gene CCL2. Furthermore, this assay endpoint can be referred to as a primary readout, because this assay has produced multiple assay endpoints where this one serves a signaling function. To generalize the intended target to other relatable targets, this assay endpoint is annotated to the cytokine intended target family, where the subfamily is chemotactic factor.
# The levels of cell surface (or secreted, indicated by the prefix "s") biomarker endpoints were measured by ELISA. Overt cytotoxicity to cells in confluent adherent cultures (all systems other than the BT system) was assessed by measuring total protein levels using sulforhodamine B (SRB) staining in parallel cultures at the time of biomarker measurements, indicated as SRB endpoints. For proliferation assays for adherent cell types, individual cell types are cultured at sub-confluence and relative cell numbers quantified by SRB staining at time points optimized for each system (48 h: 3C and CASM3C systems; 72 h: BT and HDF3CGF systems; 96 h: SAg system). SRB was performed by staining cells with 0.1% SRB after fixation with 10% TCA and reading wells at 560 nm.Viability and proliferation of PBMC (T cells) was quantified by Alamar Blue reduction for the SAg and BT systems. For PBMC viability (referred to as PBMC Cytotoxicity within the assay endpoint names), cells were plated (75,000/well in a 96-well plate) and then chemical samples added for 1 h before addition of activators, SEB and TSST-1 (20 ng/mL final concentration each). Cells were incubated for 90 h. Then, Alamar Blue (20 uL/well) (Invitrogen, Cat DAL1100) was added for 6 h, and the plates were read with a fluorescence microplate reader at 546/580 nm (excitation/emission). For PBMC proliferation, cells were plated and activated as above but incubated for only 16 h prior to addition of Alamar Blue. Plates were read after 6 h.
SMILES,outcome,AC50
COc1nc(C)nc(NC(=O)NS(=O)(=O)c2ccccc2OCCCl)n1,inactive,
CCCN(CCC)c1c([N+](=O)[O-])cc(C(F)(F)F)c(N)c1[N+](=O)[O-],,29.4 µM (active)
CSC(=O)c1cccc2nnsc12,inactive,
N[C@@H](Cc1cc(I)c(Oc2ccc(O)c(I)c2)c(I)c1)C(=O)O,inactive,
COC(=O)c1ccc(CNS(C)(=O)=O)cc1S(=O)(=O)NC(=O)Nc1nc(OC)cc(OC)n1,inactive,
C#C[C@]1(O)CC[C@H]2[C@@H]3CCC4=CC(=O)CC[C@@H]4[C@H]3CC[C@@]21CC,inactive,
O=C(O)C1(C(=O)Nc2ccc(Cl)cc2Cl)CC1,inactive,
CCOC(=O)C(C)Oc1ccc(Oc2nc3ccc(Cl)cc3o2)cc1 (stereo not given),,20 µM (active)
Cc1nn(C)c(Oc2ccccc2)c1C=NOCc1ccc(C(=O)OC(C)(C)C)cc1,,14.4 µM (active)
S=C([S-])NCCNC(=S)[S-].[Mn+2],inactive,
CC(=O)[C@H]1CC[C@H]2[C@@H]3CCC4=CC(=O)CC[C@]4(C)[C@H]3CC[C@]12C,,8.12 µM (active)
CCC(O)=C1C(=O)CC(C(=O)O)CC1=O (stereo not given),inactive,
O=C(c1ccc(O)cc1O)c1ccc(O)cc1O,inactive,
CC(C)(c1ccc(O)cc1)c1ccc(O)cc1,inactive,
CC(=O)S[C@@H]1CC2=CC(=O)CC[C@]2(C)[C@H]2CC[C@@]3(C)[C@@H](CC[C@@]34CCC(=O)O4)[C@H]12,,27.7 µM (active)
CCCCCOC(=O)COc1cc(N2C(=O)C3=C(CCCC3)C2=O)c(F)cc1Cl,inactive,
CCCCC(CC)CN1C(=O)C2C3C=CC(C3)C2C1=O (stereo not given),inactive,
CCOC(=O)C(C)Oc1ccc(Oc2cnc3cc(Cl)ccc3n2)cc1 (stereo not given),inactive,
CCCOC(=O)c1ccc(C(=O)OCCC)nc1,inactive,
COC(=O)c1cccc(C)c1S(=O)(=O)NC(=O)Nc1nc(OCC(F)(F)F)nc(N(C)C)n1,inactive,

SMILES,outcome,AC50
CCCCOC(=O)C(C)Oc1ccc(Oc2ccc(C(F)(F)F)cn2)cc1 (stereo not given),inactive,
COC(=O)CSc1cc(N=c2sc(=O)n3n2CCCC3)c(F)cc1Cl,inactive,
CCSC(=O)N(CC(C)C)CC(C)C,inactive,
C=CCOC(Cn1ccnc1)c1ccc(Cl)cc1Cl (stereo not given),inactive,
OB(O)O,inactive,
CCCCOC(=O)[C@@H](C)Oc1ccc(Oc2ccc(C(F)(F)F)cn2)cc1,inactive,
COC(=O)c1c(Cl)nn(C)c1S(=O)(=O)NC(=O)Nc1nc(OC)cc(OC)n1,inactive,
Oc1ccc(C(c2ccc(O)cc2)C(Cl)(Cl)Cl)cc1,,29.1 µM (active)
CCOC(=O)c1ccc(O)cc1,inactive,
COC(=O)c1ccc(I)cc1S(=O)(=O)NC(=O)Nc1nc(C)nc(OC)n1,inactive,
CCN(CC)C(=O)c1cccc(C)c1,inactive,
CCOC(=O)NCCOc1ccc(Oc2ccccc2)cc1,,28.5 µM (active)
CCC(C)OC(=O)N1CCCCC1CCO (stereo not given),inactive,
CC(C)(C)[C@@H](O)[C@@H](Cc1ccc(Cl)cc1)n1cncn1,inactive,
COC(=O)c1ccccc1S(=O)(=O)NC(=O)Nc1nc(OC(F)F)cc(OC(F)F)n1,inactive,
N#CSCSc1nc2ccccc2s1,,5.23 µM (active) and 12.1 µM (active)
CC1(C)C(C=C(Cl)Cl)C1C(=O)OCc1cccc(Oc2ccccc2)c1 (stereo not given),inactive,
CCNc1nc(N)nc(Cl)n1,inactive,
CC(C)CCCCCCc1ccc(O)cc1,,9.8 µM (active)
CCCCC(CC)COC(=O)c1ccccc1C(=O)O (stereo not given),inactive,
